# Data published in PubChem BioAssay.
# Several values for one entry are separate records, joined by “and”; a condition that tells them apart may be missing. Equal values may be shown once. Activity calls are given as the source filed them.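 How the source made its calls, unless noted: active means thallium flux through the channel raised or lowered by more than 3 SD from vehicle-only wells, actives on both sides; inactive means the rest.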
# What was measured:
# [1] = P. berghei load reduction in hepatocytes – cell-based, HepG2, luciferase luminescence, HepG2 viability, primary screen (AID 624349; in the data active means parasite load remaining mostly below about 12%, no sharp cut-off; inactive means mostly above about 10%;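 further: 100% = mean of DMSO negative control wells on the same plate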); conditions: P. berghei liver stage in HepG2, luciferase luminescence, concentration not given here; parasite load remaining: stronger effect = lower value; viability: measured here: HepG2 viability without parasites
# [2] = signal quenchers or enhancers, Cy5 substrate/SSB – biochemical, NIH Clinical Collection, E. coli SSB, artefact control for HCV NS3 helicase inhibitor project (AID 743268; call rule not given here); conditions: Cy5-oligo bound E. coli SSB, fluorescence interference
# [3] = test system: Hepatitis C virus NS3 helicase; test: blockers of NS3h binding to DNA – biochemical, fluorescence polarization, NIH Clinical Collection, primary screen (AID 743270; call rule not given here); conditions: NS3 helicase binding to Cy5-dT15 DNA, stronger effect = higher value, concentration not given here
# [4] = target: Single-stranded DNA-binding protein (Escherichia coli (strain K12)) (UniProt P0AGE0); test: SSB-ssDNA binding inhibitors – biochemical, fluorescence polarization, NIH Clinical Collection, counter-screen for HCV NS3 helicase inhibitor project (AID 743271; in the data active means inhibition above about 28%); conditions: E. coli SSB-DNA binding, stronger effect = higher value, concentration not given here
# [5] = compounds distorting NS3 helicase fluorescence signal – biochemical, NIH Clinical Collection, artefact control for HCV NS3 helicase inhibitor project (AID 743272; call rule not given here;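 further: HCV NS3 helicase with a Cy5 labelled single stranded DNA probe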); conditions: fluorescence interference counterscreen, HCV NS3 helicase assay; stronger effect = lower value
# [6] = modulation of C. elegans fzo-1 (AID 1259413; call rule not given here;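 further: fzo-1 mutant C. elegans worms in liquid wells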); conditions: C. elegans fzo-1 modulator screen, mean read-out; stronger effect = higher value
# [7] = EMT-state selective cytotoxicity in co-culture – imaging, PC-3E GFP, TEM4-18 mCherry, primary screen (AID 1345086;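 active means compounds killing one labelled cell type while sparing the other, by normalised counts and ratio limits, not self-fluorescent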;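 on all read-outs here: cells exposed to compound for 72 h before imaging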;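 on red/green cell ratio (normalised): normalised mesenchymal count divided by normalised epithelial count so high means epithelial killing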); conditions: PC-3E GFP / TEM4-18 mCherry co-culture, imaging cell counts, at 1 µM; for red/green cell ratio (normalised): actives lie on both sides, counts scaled to control wells, 1 = unselective
# [8] = viability loss with induced miR-34 in A549 – imaging, A549 dox-inducible miR-34, nuclei and caspase counts, primary screen (AID 1347080;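 active means compounds whose cell count with miR-34 switched on is under 0.7 times the count with it off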); conditions: A549 miR-34 inducible, Hoechst nuclei count, 48 h
# [9] = test system: F380Y; test: BK channel mutant inhibitors and activators – cell-based, U2OS BacMam, thallium flux, beta subunits, selectivity assay, profiling panel (AID 1259406); conditions: U2OS BacMam BK variants, at 30 µM;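 further: initial slope of Thallos dye fluorescence rise after thallium is added; log ratio against the mean of 0.3% DMSO vehicle wells on the same plate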
# [10] = test system: F380Y/beta1; test: as above; conditions: U2OS BacMam BK variants, at 30 µM
# [11] = test system: F380Y/beta2Delta; test: as above; conditions: U2OS BacMam BK variants, at 30 µM
# [12] = test system: F380Y/beta4; test: as above; conditions: U2OS BacMam BK variants, at 30 µM
# [13] = target: Calcium-activated potassium channel subunit alpha-1 (Homo sapiens) + Leucine-rich repeat-containing protein 26 (Homo sapiens) (UniProt Q12791+Q2I0M4); test: as above; conditions: U2OS BacMam BK variants, F380Y/Slo1WT/gamma1, at 30 µM
# Sequence of Calcium-activated potassium channel subunit alpha-1 (Homo sapiens) + Leucine-rich repeat-containing protein 26 (Homo sapiens) (Q2I0M4 whole entry, looked up, one chain of several): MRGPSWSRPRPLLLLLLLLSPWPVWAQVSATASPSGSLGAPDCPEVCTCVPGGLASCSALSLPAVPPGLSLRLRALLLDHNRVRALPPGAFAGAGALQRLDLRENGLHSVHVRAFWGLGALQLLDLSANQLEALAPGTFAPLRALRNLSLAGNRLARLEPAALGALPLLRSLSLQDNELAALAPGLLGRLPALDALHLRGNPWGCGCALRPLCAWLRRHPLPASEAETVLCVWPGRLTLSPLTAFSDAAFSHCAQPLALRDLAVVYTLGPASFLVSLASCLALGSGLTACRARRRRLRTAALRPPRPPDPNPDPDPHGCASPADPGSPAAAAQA
# [14] = test system: R275C; test: as above; conditions: U2OS BacMam BK variants, at 30 µM
# [15] = test system: R275C/beta1; test: as above; conditions: U2OS BacMam BK variants, at 30 µM
# [16] = test system: R275C/beta2Delta; test: as above; conditions: U2OS BacMam BK variants, at 30 µM
# [17] = test system: R275C/beta4; test: as above; conditions: U2OS BacMam BK variants, at 30 µM
# [18] = test system: R275C/Slo1WT/beta2; test: as above; conditions: U2OS BacMam BK variants, at 30 µM
# [19] = MELAS cybrid and Rieske KO viability enhancers – cell-based, MELAS cybrids, Rieske KO mouse fibroblasts, CellTiter-Glo, primary screen (AID 1508586;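 active means mean z-score across replicates of 1.96 or higher in either the MELAS or the Rieske mutant cell line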;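 further: z relative to plate mean and SD of compound and empty wells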); conditions: low glucose
# [20] = measured here: epithelial PC-3E GFP cell survival
# [21] = measured here: mesenchymal TEM4-18 mCherry cell survival
# [22] = stronger effect = lower value, cell number ratio, induced over uninduced
# [23] = measured here: relative caspase fold change +Dox/-Dox
# [24] = measured here: total cells with miR-34 induction, stronger effect = lower value
# [25] = measured here: total cells without miR-34 induction
# [26] = MELAS cybrid survival, CellTiter-Glo 48 h, stronger effect = higher value
# [27] = Rieske KO mouse fibroblast survival, CellTiter-Glo 72 h
compound,measurement,setting,value
CC[C@H]1OC(=O)[C@H](C)[C@@H](O[C@H]2C[C@@](C)(OC)[C@@H](O)[C@H](C)O2)[C@H](C)[C@@H](O[C@@H]2O[C@H](C)C[C@H](N(C)C)[C@H]2O)[C@](C)(O)C[C@@H](C)CN(C)[C@H](C)[C@@H](O)[C@]1(C)O,parasite load remaining,[1],58.8% (inactive) and 152% (inactive) and 299% (inactive)
same,viability,[1],118% and 82.2% and 91.4%
same,fluorescence ratio,[2],1.05 (inactive)
same,inhibition,[3],1.36% (inactive)
same,inhibition,[4],-1.24% (inactive)
same,fluorescence ratio,[5],1.02 (inactive)
same,mean signal,[6],266 (inactive)
same,red/green cell ratio (normalised),[7],1.25 (inactive)
same,normalised cell number,[7]; [20],1.02
same,normalised cell number,[7]; [21],1.27
same,fold change,[8]; [22],0.953 (inactive) and 0.891 (inactive)
same,fold change,[8]; [23],2.3 and 7.33
same,cell count,[8]; [24],9960 and 9940
same,cell count,[8]; [25],10500 and 11200
same,log fold change Tl+ flux,[9],0.0649 (inactive)
same,log fold change Tl+ flux,[10],0.00314 (inactive)
same,log fold change Tl+ flux,[11],0.0029 (inactive)
same,log fold change Tl+ flux,[12],-0.0644 (inactive)
same,log fold change Tl+ flux,[13],-0.014 (inactive)
same,log fold change Tl+ flux,[14],0.011 (inactive)
same,log fold change Tl+ flux,[15],0.0228 (inactive)
same,log fold change Tl+ flux,[16],-0.0452 (inactive)
same,log fold change Tl+ flux,[17],-0.073 (inactive)
same,log fold change Tl+ flux,[18],0.026 (inactive)
CC(Cc1ccc(O)c(O)c1)(NN)C(=O)O (stereo not given),parasite load remaining,[1],41.4% (inactive) and 31.2% (inactive)
same,viability,[1],97.1% and 84.8%
same,fluorescence ratio,[2],1.04 (inactive)
same,inhibition,[3],-2.27% (inactive)
same,inhibition,[4],-0.48% (inactive)
same,fluorescence ratio,[5],1.05 (inactive)
same,mean signal,[6],254 (inactive)
same,red/green cell ratio (normalised),[7],1.18 (inactive)
same,normalised cell number,[7]; [20],1.1
same,normalised cell number,[7]; [21],1.3
same,fold change,[8]; [22],0.911 (inactive) and 0.909 (inactive)
same,fold change,[8]; [23],2.2 and 3.05
same,cell count,[8]; [24],9190 and 11400
same,cell count,[8]; [25],10100 and 12600
same,log fold change Tl+ flux,[9],-0.0414 (inactive)
same,log fold change Tl+ flux,[10],0.04 (inactive)
same,log fold change Tl+ flux,[11],0.0399 (inactive)
same,log fold change Tl+ flux,[12],0.0475 (inactive)
same,log fold change Tl+ flux,[13],0.00594 (inactive)
same,log fold change Tl+ flux,[14],0.0956 (active)
same,log fold change Tl+ flux,[15],0.024 (inactive)
same,log fold change Tl+ flux,[16],0.0162 (inactive)
same,log fold change Tl+ flux,[17],-0.024 (inactive)
same,log fold change Tl+ flux,[18],-0.00513 (inactive)
COC(=O)C[C@](O)(CCCC(C)(C)O)C(=O)O[C@@H]1C(OC)=C[C@]23CCCN2CCc2cc4c(cc2[C@H]13)OCO4,fluorescence ratio,[2],1 (inactive)
same,inhibition,[3],-0.22% (inactive)
same,inhibition,[4],1.18% (inactive)
same,fluorescence ratio,[5],0.99 (inactive)
same,mean signal,[6],211 (inactive)
same,fold change,[8]; [22],1.08 (inactive)
same,fold change,[8]; [23],1.16
same,cell count,[8]; [24],1670
same,cell count,[8]; [25],1550
same,log fold change Tl+ flux,[9],0.0231 (inactive)
same,log fold change Tl+ flux,[10],-4.2e-05 (inactive)
same,log fold change Tl+ flux,[11],-0.00992 (inactive)
same,log fold change Tl+ flux,[12],0.013 (inactive)
same,log fold change Tl+ flux,[13],-0.0674 (inactive)
same,log fold change Tl+ flux,[14],-0.0969 (inactive)
same,log fold change Tl+ flux,[15],-0.0403 (inactive)
same,log fold change Tl+ flux,[16],-0.0559 (inactive)
same,log fold change Tl+ flux,[17],-0.045 (inactive)
same,log fold change Tl+ flux,[18],0.0211 (inactive)
O=C1c2c(O)cc(O)cc2O[C@H](c2ccc(O)c(O)c2)[C@H]1O,parasite load remaining,[1],112% (inactive)
same,viability,[1],91%
same,fluorescence ratio,[2],0.99 (inactive)
same,inhibition,[3],1.19% (inactive)
same,inhibition,[4],-1.64% (inactive)
same,fluorescence ratio,[5],0.99 (inactive)
same,mean signal,[6],241 (inactive)
same,log fold change Tl+ flux,[9],0.0483 (inactive)
same,log fold change Tl+ flux,[10],-0.0233 (inactive)
same,log fold change Tl+ flux,[11],0.00163 (inactive)
same,log fold change Tl+ flux,[12],0.00589 (inactive)
same,log fold change Tl+ flux,[13],0.0266 (inactive)
same,log fold change Tl+ flux,[14],-0.0716 (inactive)
same,log fold change Tl+ flux,[15],-0.00477 (inactive)
same,log fold change Tl+ flux,[16],0.0423 (inactive)
same,log fold change Tl+ flux,[17],0.0387 (inactive)
same,log fold change Tl+ flux,[18],-0.0121 (inactive)
CC(C)(C)NC(=O)[C@@H]1C[C@@H]2CCCC[C@@H]2CN1C[C@@H](O)[C@H](Cc1ccccc1)NC(=O)[C@H](CC(N)=O)NC(=O)c1ccc2ccccc2n1,parasite load remaining,[1],82.5% (inactive) and 52% (inactive)
same,viability,[1],75.6% and 103%
same,fluorescence ratio,[2],1.02 (inactive)
same,inhibition,[3],2.77% (inactive)
same,inhibition,[4],12.2% (inactive)
same,fluorescence ratio,[5],1.01 (inactive)
same,mean signal,[6],234 (inactive)
same,fold change,[8]; [22],0.908 (inactive)
same,fold change,[8]; [23],0.962
same,cell count,[8]; [24],8420
same,cell count,[8]; [25],9260
same,z-score,[19]; [26],-0.0678 (inactive)
same,z-score,[19]; [27],-1.19
same,log fold change Tl+ flux,[9],-0.12 (active)
same,log fold change Tl+ flux,[10],-0.0774 (inactive)
same,log fold change Tl+ flux,[11],-0.2 (active)
same,log fold change Tl+ flux,[12],-0.072 (inactive)
same,log fold change Tl+ flux,[13],-0.0094 (inactive)
same,log fold change Tl+ flux,[14],-0.273 (active)
same,log fold change Tl+ flux,[15],0.138 (active)
same,log fold change Tl+ flux,[16],-0.11 (active)
same,log fold change Tl+ flux,[17],0.0316 (inactive)
same,log fold change Tl+ flux,[18],-0.0147 (inactive)
CC(C)OC(=O)CCC/C=C\C[C@@H]1[C@@H](CC[C@@H](O)CCc2ccccc2)[C@H](O)C[C@@H]1O,parasite load remaining,[1],89.4% (inactive) and 43.5% (inactive)
same,viability,[1],60.9% and 104%
same,fluorescence ratio,[2],0.97 (inactive)
same,inhibition,[3],0.4% (inactive)
same,inhibition,[4],-5.49% (inactive)
same,fluorescence ratio,[5],0.95 (inactive)
same,mean signal,[6],205 (inactive)
same,fold change,[8]; [22],0.899 (inactive)
same,fold change,[8]; [23],1.07
same,cell count,[8]; [24],10000
same,cell count,[8]; [25],11100
same,z-score,[19]; [26],0.73 (inactive) and -0.464 (inactive)
same,z-score,[19]; [27],1.53 and -0.0343
same,log fold change Tl+ flux,[9],0.503 (active)
same,log fold change Tl+ flux,[10],0.284 (active)
same,log fold change Tl+ flux,[11],-0.0484 (inactive)
same,log fold change Tl+ flux,[12],0.158 (active)
same,log fold change Tl+ flux,[13],0.228 (active)
same,log fold change Tl+ flux,[14],-0.0794 (inactive)
same,log fold change Tl+ flux,[15],0.476 (active)
same,log fold change Tl+ flux,[16],0.262 (active)
same,log fold change Tl+ flux,[17],0.467 (active)
same,log fold change Tl+ flux,[18],0.084 (active)
